# A selection: hits, their analogues and other compounds. The true share with any hit is near 12%.
# AmpC no deterg: AmpC beta-lactamase inhibition without detergent. AmpC nitrocefin hydrolysis, absorbance 480 nm, 0.0001% Triton. Potency, µM (series often up to 57.1 µM), most hits filed as inhibitors. 330,000 compounds, 0.52% hits. AID 485341; note: nearly all actives have a fitted effect of over 20% in size
# Target sequence (P00811 whole entry, looked up): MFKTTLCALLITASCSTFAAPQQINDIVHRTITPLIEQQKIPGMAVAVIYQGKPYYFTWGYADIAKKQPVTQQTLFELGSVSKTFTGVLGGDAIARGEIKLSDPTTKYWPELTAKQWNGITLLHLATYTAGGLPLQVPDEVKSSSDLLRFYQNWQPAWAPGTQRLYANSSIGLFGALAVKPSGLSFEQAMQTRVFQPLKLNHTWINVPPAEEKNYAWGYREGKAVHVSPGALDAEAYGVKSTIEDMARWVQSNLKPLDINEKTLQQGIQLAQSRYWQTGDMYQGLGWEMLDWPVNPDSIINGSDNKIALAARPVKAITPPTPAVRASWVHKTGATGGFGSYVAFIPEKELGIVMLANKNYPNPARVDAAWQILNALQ
#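 AmpC (5.3 nM in the dispensed reagent) in 20 mM phosphate pH 7.0 with 0.01% (detergent screen) or 0.0001% Triton X-100 was preincubated with compounds for 15 min at room temperature. Nitrocefin was then added from an 800 uM solution, and hydrolysis was followed at 480 nm.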
# Pf growth 96h: P. falciparum growth inhibition at 96 hour, primary screen for plastid delayed-death inhibitors | P. falciparum luciferase reporter growth, 96 h | Potency, µM (highest dose often 28.7 µM), actives largely listed as inhibitors | 320,000 compounds, 6.9% hits
#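 P. falciparum expressing integrated firefly luciferase, in erythrocytes at 2% hematocrit, 0.05% parasitemia, incubated with compounds 96 h at 37 C, 5% CO2. Growth inhibition read as loss of luminescence; two-generation exposure targets delayed-death apicoplast inhibitors.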
# Pf growth 48h: inhibits P. falciparum growth in the first generation, 48 h | P. falciparum luciferase growth in erythrocytes, 48 h | Potency, µM (top dose mostly 28.7 µM), most hits filed as inhibitors | 310,000 compounds, 5.9% hits
#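 Growth was read as firefly luciferase luminescence after a 48 h, 37 C, 5% CO2 exposure of compounds to reporter-bearing P. falciparum cultures (0.1% parasitemia, 2% hematocrit final) in Albumax-supplemented RPMI 1640.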
# AmpC detergent: AmpC beta-lactamase inhibition with detergent present; P00811; AmpC hydrolysis of nitrocefin, absorbance 480 nm, 0.01% Triton; Potency, µM (top dose mostly 114 µM), hits mostly inhibitors; 370,000 compounds, 0.041% hits; AID 485294; note: nearly all actives have a fitted effect of over 25% in size
#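 20 mM phosphate pH 7.0 + 0.01% (detergent screen) or 0.0001% Triton X-100; 5.3 nM AmpC reagent; cpd preinc 15 min RT; nitrocefin (800 uM stock) to start; A480 q20 s × 4 min; Activity was normalised to no-enzyme and no-compound control wells.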
# SARS PLP yeast: inhibitors of SARS-CoV papain-like protease in yeast; S. cerevisiae expressing SARS-CoV PLpro, growth rescue; Potency, µM (doses to about 32.9 µM), usual class: activators; 330,000 compounds, 0.19% hits; AID 485353; calls by dose curve; note: nearly all actives have a fitted effect of over 55% in size
# Sm TGR inh: S. mansoni TGR enzyme inhibition; Potency, µM (top dose mostly 114 µM), actives largely listed as inhibitors; Q962Y6; purified TGR, DTNB reduction, TNB absorbance 405 nm; 360,000 compounds, 3% hits; AID 485364; note: nearly all actives have a fitted effect of over 60% in size
#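 First, TGR (20 nM dispensed) and NADPH were mixed with compound. Second, a 15 min room-temperature incubation followed. Third, further NADPH and then DTNB were added to start the reaction. Finally, TNB absorbance was monitored kinetically.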
# Hits are given with their value; 0 = inactive; ? = inconclusive; - = no result shown; [ ] = remark or other dose. Unless noted, calls come from the whole dose curve; as a rule, active = well fitted curve in the direction sought with a large enough effect; inconclusive = small, poorly fitted or top-dose-only effect, or another doubt; inactive = no such curve, though single readings can be large; an effect the other way counts as inactive or inconclusive.
SMILES,AmpC no deterg,Pf growth 96h,Pf growth 48h,AmpC detergent,SARS PLP yeast,Sm TGR inh
Cc1ccc(C)c(OCC(=O)N(C)CC(=O)Nc2ccc(Cl)c(C(F)(F)F)c2)c1,0,?,12µM,0,0,0
c1ccc(C2(Cn3ccc4ccccc43)OCCO2)cc1,0,?,13µM,0,0,0
CC1CCN(CCCNC(=O)c2ccc3c(=O)n(Cc4ccc(Cl)cc4)c(=S)[nH]c3c2)CC1,0,0[5.75 µM],13µM,0,0,0
C=C(C)COc1ccc(-c2ncncc2-c2ccccc2OC)c(O)c1,0,?,13.1µM,?,0,0
COc1ccc(-c2cnc[nH]2)cc1,0,0,0,0,0,0
COc1ccc(C2CC(c3ccc(OC)cc3)n3nc(NC(=O)c4cccs4)nc3N2)cc1 (stereo unspecified),0,0,?,0,0,0
CCN(CC)c1ccc(NC(=O)/C=C\c2ccccc2Cl)cc1,0,1µM,?,0,0,0
Cc1c(/C=N/NC(=O)C(NC(=O)c2ccc3c(c2)OCO3)C(C)C)c2ccccc2n1C (stereo unspecified),0,0,0,?,0,0
NC(=O)c1ccc(-n2c(CCC(=O)O)ccc2-c2cccs2)cc1,0,?,0,?,0,2µM
O=C1CC(N2CCCN(C3CC(=O)N(c4ccc(F)cc4)C3=O)CC2)C(=O)N1c1ccc(F)cc1 (stereo unspecified),0,0,0,0,0,20µM
CC(=O)c1cccc(NC(=O)CSc2nc3ccccc3nc2Cc2ccc(F)cc2)c1,-,-,-,0,-,0
COc1cc(C(=O)Nc2cccc(C)n2)ccc1OCC(=O)N1CCOCC1,0,0,0,0,0,0
CC(C)(C)NNC(=S)Nc1ccc(S(=O)(=O)N2CCOCC2)cc1,0,0,0,0,0,?
O=c1c2c3nc4ccccc4nc3n(Cc3ccccc3)c2ncn1Cc1ccco1,0,-,10µM,0,0,8.9µM
O=C1CSC2(CCN(CCCN3c4ccccc4Sc4ccc(Cl)cc43)CC2)N1,-,8.5µM,?,-,-,-
COc1ccc(/C=N/OCC(=O)Nc2ccc3c(c2)OCO3)c(OC)c1,0[11.4 µM],0,0,0,0,0
Cc1cc(C)n2nc(SCC(=O)N3CCN(c4ccccc4)CC3)nc2n1,0,-,-,-,0,-
COC(=O)[C@H]1C[C@@H]1[C@H](NC(=O)[C@H]1C[C@@H]1[C@H](NC(=O)OCc1ccccc1)c1ccccc1)c1ccccc1,0,15µM,?,0,0,0
COc1ccc(C(CNC(=O)C(C)c2ccc3cc(OC)ccc3c2)N(C)C)cc1 (stereo unspecified),0,?,?,0,0,0
Cc1cc(F)ccc1S(=O)(=O)NCC(c1ccco1)S(=O)(=O)c1cccs1 (stereo unspecified),-,-,-,0,-,0.1µM
CC(=O)c1ccc(NC(=O)C2CCCN(c3ncnc4c3nc3n4CCCCC3)C2)cc1 (stereo unspecified),0,6.6µM,?,0,0,0
Cc1ccccc1Cn1c(=O)n(CC2CCC(C(=O)N3CCC(C)CC3)CC2)c(=O)c2sccc21 (stereo unspecified),-,-,-,0,-,0
Fc1ccc(Nc2nc(N3CCOCC3)nc(N3CCOCC3)n2)cc1Cl,0,13µM,?,0,0,0
OCCC1CN(Cc2cccn2-c2cccnc2)CCN1CCc1ccccc1 (stereo unspecified),0,?,0,0,0,0
Cc1cc(/C=N/NC(=O)CC2(C)OCCO2)c(C)n1-c1cc(Cl)cc(Cl)c1,0,?,?,0,0,0
